# This is a sample that favours compounds with a hit; in the whole collection about 2.9% have one here.
# NSD2 inh – blocks human histone methyltransferase NSD2; 310,000 tested, 0.54% active; AID 743445; inhibition, % at 12.5 µM; O96028; NSD2 peptide methylation, AlphaScreen, 120 min; in the data active means inhibition above about 50%
# Glyco luc inh – N-linked glycosylation inhibition; D54 ERlucT glycosylation luciferase reporter, 24 h; percent of 100 nM tunicamycin response; reporter increase, % at 12.5 µM; 360,000 tested, 0.23% active; AID 588692;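 active means mean luciferase reporter signal, scaled so untreated is 0 and the glycosylation-blocking control 100, at or above a set limit in every replicate; inconclusive means mean reaches the limit but not every replicate does; inactive means mean below the limit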;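 further: luciferase carries N-glycosylation sites so blocking glycosylation raises the light; 0% = median of neutral control wells and 100% = median of 100 nM tunicamycin wells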
# Wnt bcat act – Wnt/beta-catenin pathway activation | 300,000 tested, 1.2% active | activation, % at 9.35 µM | Wnt/beta-catenin reporter cell assay, activator, plate reader; in the data active means activation above about 30%, passing the limit was not always enough; inconclusive means no clear call, values can overlap the other calls;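 further: 0% = neutral control wells and 100% = positive control wells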
# MITF act – MITF TRPM1 promoter activation in melanoma cells; activation, % at 12.5 µM; AID 588334; SK-MEL-5 TRPM1-promoter luciferase, 24 h; % of positive control, neutral wells = 0; 300,000 tested, 0.75% active;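 active means mean activation of at least 80% with every replicate also reaching 80%; inconclusive means mean reaches 80% but some replicate falls short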;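 further: 0% = neutral control wells and 100% = parthenolide positive control wells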
# PfHsp90 yeast 2 – inhibits growth of yeast expressing Plasmodium falciparum Hsp90; S. cerevisiae expressing PfHsp90, BacTiter-Glo ATP, 48 h; yeast lacking PDR1 and PDR3 efflux regulators; inhibition, % at 9.4 µM; 310,000 tested, 0.32% active; AID 504621;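 active means every replicate shows inhibition above about 80%, whatever the replicate mean, limit read from the data; inconclusive means mean inhibition reaches the set limit but some replicate falls short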;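 further: 0% = DMSO neutral controls and 100% = 20 µM radicicol positive controls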
# MITF TRPM1 inh – inhibitors of MITF-driven TRPM1 promoter in melanoma cells; inhibition, % at 12.5 µM; 330,000 tested, 0.83% active; SK-MEL-5 TRPM1 promoter luciferase, 24 h;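 active means mean inhibition across replicates of 60% or more, whatever share of single replicates reaches that level; inconclusive means some that reach 60%, reason not given; inactive means mean inhibition across replicates below 60%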
# * hit, by the source's call; ? = inconclusive; . = no result given.
SMILES,NSD2 inh,Glyco luc inh,Wnt bcat act,MITF act,PfHsp90 yeast 2,MITF TRPM1 inh
O=C(CSc1nnc(-c2ccc(C(F)(F)F)cn2)s1)c1ccc(Cl)cc1,0.2,0.3,-1.2,1.1,7.1,-2.9
Cc1ccc(Nc2c(-c3ccccn3)nc3cccc(C)n23)cc1,35.8,1.8,1.3,-68.5,-9.8,70.6*
COC(=O)[C@]12C[C@H](CC(=O)NCc3ccccc3)C(=O)N(CCC3=CCCCC3)C1=C[C@H](COCc1ccccc1)O[C@@H]2C,.,.,-1.2,.,.,.
CC(C)N(Cc1ccccc1)C(=O)CC(=O)N(Cc1ccccc1)C(C)C,-1.1,-3.5,-0.6,-0.1,-1.8,-1.6
O=C(COc1ccc(C(=O)c2ccccc2)cc1)NCc1ccc(F)cc1,0.0,28.7*,.,-9.4,-11.0,16.0
O=C(Nc1ccc(OC(F)(F)F)cc1)C1CCCCN1S(=O)(=O)c1ccccc1 (stereo not given),0.0,-1.7,-4.7,-11.4,6.2,12.0
Cc1[nH]n(-c2ccccc2)c(=O)c1N=Nc1ccc2c(c1)OCO2,8.3,-0.5,49.6*,48.5,9.7,-48.4
CCN(CC)N=Nc1[nH]nc2nc(C)cc(C)c12,4.8,-2.5,10.7,22.5,109.9*,-22.8
CN1CCN(CC(=O)Nc2cc(N(C)C)nc3ccccc23)CC1,4.1,43.8*,0.6,-0.4,.,6.3
CCCCC(=O)Nc1ccc2c(c1)nc(CCN1CCN(c3ccccn3)CC1)n2C,0.2,-3.1,1.0,-4.0,-23.3,3.4
CCN(CC)S(=O)(=O)c1cccc(C(=O)Nc2ccc3c(c2)OCO3)c1,3.5,-0.4,-1.8,?,-5.3,-82.3
CCOC(=O)C(NC(=O)c1cccc(Cl)c1)(Nc1sc2c(c1C(N)=O)CCC2)C(F)(F)F (stereo not given),3.9,7.8,-2.0,1.4,2.9,-3.1
O=C1C(=NO)CCc2ccccc21,77.2*,2.8,0.4,-22.0,-11.4,24.1
COc1ccc(/C(C)=N/NC(=O)c2ccccc2OCc2ccccc2)c(OC)c1,-2.6,32.1*,.,45.1,-8.0,-41.3
O=C1ON=C(c2ccccc2)/C1=C/c1ccc(-c2ccccc2[N+](=O)[O-])o1,32.9,8.0,-1.9,-66.5,-29.3,67.1*
COc1cc(/C=C2\CC(C(C)(C)C)C/C(=C\c3cc(OC)c(OC)c(OC)c3)C2=O)cc(OC)c1OC (stereo not given),-0.9,-9.2,-14.7,-81.6,-0.7,84.2*
NC(=O)c1ccc(N=Cc2c(O)ccc3ccccc23)cc1,5.9,2.9,3.4,.,-11.8,-2.1
CC[C@H](C)Cc1cn([C@@H](CCCN=C(NC(=O)OC(C)(C)C)NC(=O)OC(C)(C)C)C(=O)NCCCCCCCCCCC(=O)N2CCN(C(=O)OC(C)(C)C)CC2)nn1,.,-5.8,.,-21.4,32.5,16.4
O=C(NC(=S)Nc1ccccn1)c1ccccc1,-3.3,-8.1,39.2*,32.5,26.2,-23.6
COc1ccc(-n2ncc3c(N4CCCCC4)ncnc32)cc1,.,-19.6,.,-84.6,31.5,84.4*
COc1ccc2nc(NC(=O)c3cccs3)sc2c1,-3.5,1.6,47.9*,.,.,.
CC(C)CCNC(=O)[C@@H](Cc1ccccc1)NC(=O)[C@H]1O[C@@H](n2ccc(=O)[nH]c2=O)[C@H](O)[C@@H]1O,-2.6,.,12.6,.,.,.
CC(C)(C)C1CCc2c(C(=O)NNC(=O)/C=C/C(=O)O)csc2C1 (stereo not given),-0.1,1.1,-3.8,-5.1,4.7,9.1
CCOCCCNC(=O)/C(C#N)=C/c1cc(Br)c(O)c(Br)c1,.,29.8*,.,-18.4,9.0,16.2
O=C(c1ccco1)N(c1ccccn1)c1ccccn1,-7.8,1.3,-3.0,-2.1,.,5.9
SMILES,NSD2 inh,Glyco luc inh,Wnt bcat act,MITF act,PfHsp90 yeast 2,MITF TRPM1 inh
Nc1nc2ccccc2n1C(=O)c1ccccc1,-7.8,-16.6,-5.2,-1.1,10.5,1.4
O=S(=O)(Nc1ccc(C(O)(C(F)(F)F)C(F)(F)F)cc1)c1cccs1,-0.8,.,.,.,.,.
N#CCCN(NC(=O)OCc1ccccc1)C(=O)OCc1ccccc1,-1.4,-0.3,-1.2,-2.5,24.4,1.7
OC(CNc1ccnc2cc(Cl)ccc12)CNC1CCCCC1 (stereo not given),37.5,-8.1,-6.6,-89.2,-39.9,90.9*
CC(=O)Nc1cccc(NC(=O)CCCC(=O)O)c1,28.9,2.1,39.6*,3.4,.,-3.0
OCCCn1c(C2CCCN2c2nc(-c3ccc(Cl)cc3)cs2)nc2cc(Cl)c(Cl)cc21 (stereo not given),.,-1.8,-10.7,-5.1,-16.7,3.0
O=C(NCc1ccc(C(F)(F)F)cc1)c1ccc(-c2cccnc2)c2ccoc12,-3.2,-1.4,-0.1,.,.,.
CN1C(=O)[C@@]2(C3=C(CCCC3=O)OC3=C2C(=O)OC2(CCCCC2)C3)c2ccccc21,.,.,-0.5,.,.,.
Cc1noc(C)c1CSCC(=O)Nc1ccccc1N1CCCCC1,.,-2.3,.,8.5,-0.9,-8.2
Cc1ccc(-n2ncc3c2CCCC3NC(=O)CCn2ccnc2C)cc1C (stereo not given),-0.2,-3.0,-3.0,-14.1,-8.5,11.8
COc1ccccc1NC(=O)Cn1cc(C(=O)C(=O)N2CCOCC2)c2ccccc21,-1.6,-0.4,-0.6,-10.9,3.1,14.2
O=C(N/N=C/c1cc2c3c(c1O)CCCN3CCC2)c1ccccc1O,12.6,-12.5,3.9,-46.5,106.9*,48.6
O=C(Nc1ccc(N2CCN(C(=O)c3ccccc3)CC2)cc1)c1ccc([N+](=O)[O-])o1,15.5,-16.4,-19.1,-90.5,-21.0,91.1*
COc1cccc(/C=C/c2ccc3cccc(O)c3n2)c1OC,2.9,-9.7,53.7*,16.7,-31.7,-14.6
COc1ccc(CNC[C@@H](CCCCN(C)Cc2ccc(OC)cc2)N2C[C@H](c3ccccc3)N(CCc3ccc(Cl)c(Cl)c3)C(=O)C2=O)cc1,.,-22.8,.,-95.5,-21.5,96.3*
O=C(/C=C/c1ccco1)Nc1ccc2c(c1)OCO2,0.6,-0.2,32.6*,92.3*,-7.5,-87.5
COc1ccc(C)cc1C1=Nc2ccccc2C1(C)C,-3.0,0.8,.,8.3,4.6,-8.6
CCN1CCC(O)(/C=C/c2ccc(C(C)C)cc2)C(C(=O)/C=C/c2ccc(C(C)C)cc2)C1 (stereo not given),8.0,-6.3,-24.7,-63.7,24.8,66.5*
Cc1ccc(NC(=O)/C=C/c2ccc([N+](=O)[O-])s2)cc1,-1.4,6.5,35.1*,-79.9,-54.7,81.9*
CCOC(=O)C1(NC(=O)C2(NC(=O)CN3C(=O)c4ccccc4C3=O)CCCC2)CCCC1,-2.4,-0.2,47.3*,-2.1,21.9,3.1
COc1ccc(/C=C(\C#N)C(=O)Nc2cc(S(=O)(=O)N3CCCCC3)ccc2N2CCCCC2)cc1,-0.6,-1.3,.,12.8,-19.8,-10.6
CC(=O)NCCC(=O)Nc1nc2ccc(Oc3ccccc3)cc2s1,1.8,-11.5,23.7,109.5*,-16.9,-107.7
CC(C)CC1C(C#N)=C(N)Oc2n[nH]c(-c3cccs3)c21 (stereo not given),7.6,-1.5,37.1*,.,.,5.7
COCCN(C(=O)c1ccc(C)c(S(=O)(=O)N2CCOCC2)c1)c1c(N)n(CC(C)C)c(=O)[nH]c1=O,1.0,-0.8,-3.8,-11.3,2.5,12.8
Cc1ccc(Oc2cnc3ccccc3n2)cc1,-1.5,-7.7,.,109.0*,.,-118.5
O=C(Nc1cccc(Cl)c1)Nc1cccc(C(=O)O)c1,-2.1,0.9,22.2,.,-1.4,30.4
CCN(CC)CCNC(=O)c1cc2c(-c3ccc(Cl)cc3)nn(C)c2s1,.,36.0*,-4.0,-61.3,18.1,62.2*
O=C(Cc1ccc(Cl)cc1)NN1C(=O)c2ccccc2C1=O,1.7,-0.2,.,-7.5,-1.4,6.4

# Assay outcomes (PubChem BioAssay)
